Whole data set: some 33,000 sequences, median “E-score (-0.5 to 0.5)” near -0.021, cut for the highest 2% near 0.32. What follows is part of a selection rich in the highest values, with near analogues and random picks from the rest.
Biological target: T1, Zap1 (UniProt P47043)
T1 sequence: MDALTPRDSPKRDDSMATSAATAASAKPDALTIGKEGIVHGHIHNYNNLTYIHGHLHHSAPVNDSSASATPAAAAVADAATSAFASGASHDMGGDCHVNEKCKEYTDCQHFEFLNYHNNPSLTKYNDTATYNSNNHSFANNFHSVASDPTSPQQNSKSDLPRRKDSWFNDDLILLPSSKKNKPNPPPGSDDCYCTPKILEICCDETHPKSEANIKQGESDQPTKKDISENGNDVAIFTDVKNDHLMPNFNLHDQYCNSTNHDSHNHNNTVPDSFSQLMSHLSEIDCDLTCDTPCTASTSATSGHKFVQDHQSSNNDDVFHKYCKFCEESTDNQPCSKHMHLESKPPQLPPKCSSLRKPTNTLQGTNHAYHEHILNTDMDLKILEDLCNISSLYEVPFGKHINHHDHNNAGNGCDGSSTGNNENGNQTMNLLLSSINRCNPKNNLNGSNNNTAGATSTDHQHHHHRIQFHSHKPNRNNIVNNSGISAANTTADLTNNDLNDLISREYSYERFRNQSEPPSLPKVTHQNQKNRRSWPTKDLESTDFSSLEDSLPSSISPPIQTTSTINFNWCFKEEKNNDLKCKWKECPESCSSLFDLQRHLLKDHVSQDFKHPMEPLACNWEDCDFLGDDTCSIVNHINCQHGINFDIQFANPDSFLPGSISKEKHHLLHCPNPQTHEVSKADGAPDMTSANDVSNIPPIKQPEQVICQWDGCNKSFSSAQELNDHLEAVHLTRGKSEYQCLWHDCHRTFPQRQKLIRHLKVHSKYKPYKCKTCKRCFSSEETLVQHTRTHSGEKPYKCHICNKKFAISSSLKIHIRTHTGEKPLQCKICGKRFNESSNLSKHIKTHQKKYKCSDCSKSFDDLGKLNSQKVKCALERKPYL
Test: PBM E-score (8-mer binding enrichment) (E-score (-0.5 to 0.5)); higher = stronger / more preferred TF binding
Details: protein concentration: 200 nM; construct: GST-full length
Method in brief: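 Yeast transcription factors carrying a GST tag, as full-length proteins or DNA-binding domains, were produced by PURExpress in vitro transcription/translation. About 100-200 nM protein was applied to universal all-10-mer Agilent arrays, double-stranded by primer extension on fresh or once-stripped slides. Bound protein was detected with fluorescent anti-GST, and scans were normalised with masliner. The Universal PBM Analysis Suite gave each ungapped eight-base word, pooled with its reverse complement, an E-score, a modified Wilcoxon-Mann-Whitney statistic.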

Sequence	PBM E-score
CCTTAGAA	0.211
AGGGTAAA	0.235
ATGAGGAC	-0.0846
ATCTAGGC	-0.197
ACCTCGAG	0.349
GGAGGTGA	0.13
CACCTTTC	0.0949
ACGGTAAC	0.364
TACAGCCA	-0.0777
CGTCATGA	0.0742
AGATAGCG	-0.163
AGAAGAGA	-0.205
AAACCCTG	0.337
ATGGCCAT	0.332
CGTACCTA	-0.117
GGTGACCA	0.283
AACCCGGA	0.332
AACCACCC	0.353
AAGTATGT	-0.00136
ACATACCC	0.347
GAATGGAC	0.0207
ACCTTTTC	0.254
CCCCTCAA	-0.068
ACCATTCT	0.0676
GGCATGTA	-0.0887

Sequence	PBM E-score
AAACCTCA	0.232
AGGTGACG	0.182
CGATGGCG	-0.284
AGGTCGTA	0.189
TATAACAA	0.291
AGTTAAGA	0.00562
AACCTACG	0.123
AACTAACG	0.166
AAGGGCGC	0.0237
TCGTACCA	0.149
AAGCACAA	0.154
TACCTAAA	0.199
CCAGGTTC	-0.159
AACCTACA	0.264
GCAACCCC	0.342
ATACCCTA	0.459
CAGGTCAG	0.0791
CTCCTGTA	-0.0674
ACTGCTAT	-0.0537
CTAGGTAC	0.115
TCCACCCA	-0.233
CCATAAAA	0.12
CGTTACTA	0.0809
AGACCGGG	0.0501
TTTCAAAA	0.321

Sequence	PBM E-score
CTGATAAA	0.121
AATCCAAC	-0.0925
ACGATGGG	-0.169
ACTCACCC	-0.0932
AGTCTTAT	-0.115
CTTAACCC	0.387
AAGATGCA	0.0988
ACCTAGGG	0.119
ATAGGGTG	0.214
AGGTGGTC	0.142
ATATGGGG	-0.0334
GCACCTTA	0.112
GTAACCTA	0.458
GTGGTAAC	0.36
AACCCCCT	-0.187
CGAGGTCA	0.357
GATACCAC	0.183
GCGATGGA	0.0884
ACGACTCG	-0.134
GCAACCCA	0.294
GGTTTTAC	0.108
TCAACCAA	0.118
GCCCTATA	-0.144
AGCTCTCG	-0.212
AGTGTCGA	0.127

Sequence	PBM E-score
AGGTAGTG	0.268
CATCCAGC	-0.108
GGCGACAC	-0.0969
GGTAGACA	-0.0227
AACCTTGC	0.305
CATACCCA	0.221
GCGTGACC	0.326
ACCCTATC	0.276
ACAACCAC	0.361
ACCCTAGA	0.359
AATTCTTG	-0.0794
GATCGTAC	-0.069
ACAGTATG	0.0365
AGAAGTAG	-0.123
CACTACCG	0.129
ACCAGCAA	0.26
AAGGTTAA	0.415
CAGGGTCG	0.275
AAGTTCAC	-0.108
AGTATCCG	-0.013
CCCCTCCC	0.0739
AGGGGTAA	0.272
AGGTACTC	0.261
AAAAACTT	0.0552
ACGGTCAA	0.177

Sequence	PBM E-score
CCTATAGG	0.346
ATATCCTG	0.103
GTAGCACA	0.017
CGGGTAAA	0.144
ACTCTTGA	-0.00751
GTTGGGAA	0.0568
CAACCTTG	0.332
GGATAACC	0.436
ACCATTAA	0.348
AGGGTCCG	-0.0112
AAAAGGTA	0.405
CAGGGTCC	0.14
CAGTACCC	0.313
CCGGTGTC	0.0219
ACGTTATC	-0.101
CTTCAGTA	0.0193
GCCCTTAA	0.112
ACCTGAGT	0.0343
GTTCTTAA	0.0134
AATCGTCG	-0.21
ACAAGTCC	-0.0469
GATCATTA	0.0548
ATTATACG	0.0915
CCACAAAG	0.34
CGTGGCCA	0.0519

Sequence	PBM E-score
ATGGTAGA	-0.00844
CTTATATA	0.27
CCCTTGAA	0.102
ACTGTCGA	-0.0508
GTCTCCCA	-0.252
CCCCTGAA	0.127
CGCCAATC	-0.11
CCAGATGA	-0.0669
GTCGCGAC	0.357
CCACCCTA	0.327
CATAACAG	-0.0694
ATCAACGC	-0.0956
ATCTAGGA	-0.0827
ACAAGGGC	-0.137
AAAGGTCA	0.449
CGGTTAAC	0.232
CGGTTAGC	0.151
CCTACCTC	0.125
CCCTTCAG	0.122
CGGGTATA	0.317
GACCACAA	0.185
ACGGGTTA	0.408
ACCTATAA	0.188
AAACCACA	0.184
CCCCTCGC	0.0553

Sequence	PBM E-score
GCGCCTTA	-0.066
AGCCCTGA	-0.131
AAGGTTCA	0.054
CAAATTCC	-0.00509
AAATTCCT	-0.0586
CCATGACC	0.416
CGGGGGTC	-0.0576
CATAGTGC	-0.16
CTGTTAAA	0.0123
AGCACTAC	-0.0779
TAGTTACA	0.158
ATACCTCC	-0.0021
AGGTACAA	0.15
TAGATATA	0.172
AACCGGGT	0.319
ACCCTCAG	0.325
ACGGGGTC	0.218
AGCAGTAT	0.0154
AGTAAACC	0.177
CCTCTTCC	-0.127
GGGTCACC	0.438
AGTTTGCA	-0.0409
GGGGTCAA	0.266
AGGGTACA	0.337

Reference: the supplement of paper PMC3334620
